HCMV inh: human cytomegalovirus inhibition. 410,000 tested, 4.5% active. activity change, negative = inhibition, % at 57.5 µM. HFF cells, HCMV-luciferase reporter, 72 h; active compounds read low; in the data active means activity change below about -60%; inconclusive means no clear call, values can overlap the other calls; inactive means above about -39%
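Two compound doses tested in HFFs infected with HCMV-luciferase, MOI 1 PFU/cell, 72 h at 37C. Lysate luminescence read with OneGlo; data normalized against buffer-only and 10uM Salinomycin inhibitor controls.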
HCV inh: blocks hepatitis C virus; Huh7.5.1 HCVcc-Cre infection, luciferase reporter, 44 h; Potency, µM (series often up to 41.8 µM), for the others: top-dose activity change, negative = inhibition, actives largely listed as inhibitors; 340,000 tested, 3.4% active; AID 651820; further: potency means the concentration at half of the fitted maximal effect
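A cell-based infection assay in which seeded cells (1,000 per well) receive test compound after 4 h, are inoculated with HCVcc-Cre at approximately 0.5 moi, and are incubated 44 h before luminescence detection.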
Pf growth 96h: P. falciparum growth inhibition at 96 hours. P. falciparum luciferase reporter growth, 96 h. Potency, µM (titrated, usually from 28.7 µM), for inactives: top-dose activity change, negative = inhibition, hits mostly inhibitors. 320,000 tested, 6.9% active; further: potency means the concentration at half of the fitted maximal effect
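Cell-based qHTS: luciferase-tagged P. falciparum in erythrocytes (2% hematocrit, 0.05% parasitemia final) incubated with compounds for 96 hours, 37 C, 5% CO2; luciferase detection reagent then added and luminescence measured.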
Pf growth 48h: P. falciparum growth inhibition at 48 hours (one generation); P. falciparum luciferase growth in erythrocytes, 48 h; Potency, µM (highest dose often 28.7 µM), inactives show top-dose activity change, negative = inhibition, actives largely listed as inhibitors; 310,000 tested, 5.9% active; AID 504832; further: potency means the concentration at half of the fitted maximal effect
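Here the parasites carry a stable luciferase gene and grow inside erythrocytes in Albumax-based RPMI medium with compound for one erythrocytic cycle. Activity is scored as loss of luminescent signal.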
The depositor's hits bear a star; ? = inconclusive; nt = not tested or not shown; ! = a repeat was not active. This is a sample that favours compounds with a hit; in the whole collection about 13% have one here. Unless noted, the call rests on the fitted dose curve; in most records, active means well fitted inhibition curve with a large enough effect; inconclusive means small, poorly fitted or top-dose-only effect, or another doubt; inactive means no such curve, though single readings can be large or run the other way. On the % scale 0 is the no-effect control and ±100 the full control effect.

SMILES	HCMV inh	HCV inh	Pf growth 96h	Pf growth 48h
CCOc1ccc(-c2[nH]ncc2Oc2ccccc2OCC)c(O)c1	-20.0	?	?	5.86µM*
CCOc1ccccc1NC(=O)c1cccc2ccccc12	-32.5	?	?	17.1%
Cc1[nH]c(=O)[nH]c(=O)c1S(=O)(=O)N1CCC(C(=O)NC(C)c2ccccc2)CC1 (centres undefined)	?	9.8%	4.15µM*	-3.8%
CCOC(=O)N1CCc2c(sc3ncn(Cc4ccc(F)cc4)c(=O)c23)C1	45.8	-29.3%	5.86µM*	10.4µM*
COc1ccc(/C=C/c2nc(C#N)c(N3CCCCC3)o2)cc1OC	25.0	nt	nt	nt
COc1cc(CN2CCN(c3cccc(Cl)c3)CC2)cc(OC)c1OC	29.3	-4.8%	nt	-21.8%
O=C(NCCN1CCC(n2c(=O)[nH]c3ccccc32)CC1)c1ccc(Cl)cc1Cl	-35.1	nt	nt	nt
CC1(C)CC(=O)c2cc(OCC(=O)NCc3cccnc3)ccc2O1	-11.9	3.5%	13.1µM*	0.0%
CC(=O)c1ccc(Nc2nc(-c3sc(C)nc3C)cs2)cc1	-28.5	nt	nt	nt
CCN(c1ccccc1)S(=O)(=O)c1cccc(C(=O)NCC(c2cccs2)N2CCOCC2)c1 (centres undefined)	-28.6	?	?	14.7µM*
O=C(NC1CCN(C(=O)N2c3ccccc3Sc3ccccc32)CC1)c1ccccc1Cl	-37.2	-9.9%	?	?
CC(C)Nc1ncnc2c1ncn2[C@H]1CN(Cc2ccc3c(c2)OCO3)C[C@@H](CO)O1	-24.6	nt	nt	nt
CCc1ccc2nc(NC(=O)C3CCN(c4ncnc5sc(C)c(C)c45)CC3)sc2c1	20.7	-5.9%	-10.4%	?
C=CCc1cccc(CNc2nc3ccccc3n2C(C)C)c1O	-38.2	nt	?	4.65µM*
CCCCn1nc(C(=O)Nc2ccc3c(c2)OCCO3)c2ccccc2c1=O	-68.6*	?	6.57µM*	?
COc1ccc(S(=O)(=O)NCc2ccc(C(=O)NCc3cccnc3)cc2)cc1	40.4	nt	?	-4.9%
COc1cccc(C(=O)c2cn(CC(=O)NCc3ccccc3)c3nc(C)ccc3c2=O)c1	-24.5	nt	nt	nt
Cc1cc2c(n1-c1ccc(C(=O)NCCc3ccc(Cl)cc3)cc1)CCC(C)C2 (centres undefined)	-27.9	nt	nt	nt
CCn1c(OC)nc2c1c(=O)n(C)c(=O)n2C	?	22.0%	2.7%	0.0%
CCC12CN3CC(CC)(CN(C1)C3c1cccc(OC)c1O)C2=O (centres undefined)	-9.3	nt	nt	nt
COc1ccc(OC)c(S(=O)(=O)N/N=C\c2c[nH]c3ccccc23)c1	12.3	11.2µM*	-15.9%	3.2%
O=C(NC1CCSc2ccccc21)c1c(F)cccc1Cl (centres undefined)	-6.5	-2.5%	?	-6.5%
Cc1ccc(NC(=O)CSc2nc(C)c(Cc3ccccc3)c(=O)[nH]2)cc1	-63.8*!	6.6%	-38.3%	15.5%
CSc1ccccc1NC(=O)Cn1nc([N+](=O)[O-])cc1C	-36.7	-1.4%	0.185µM*	19.8%
Cc1cc(C)cc(OCC(=O)Nc2nonc2NC(=O)COc2cc(C)cc(C)c2)c1	27.0	?	-19.7%	?
SMILES	HCMV inh	HCV inh	Pf growth 96h	Pf growth 48h
Cc1cc2nc(NC(=O)C3(C)CCN3C(=O)C(C)C)[nH]c2cc1C (centres undefined)	33.5	nt	nt	nt
Cc1cc(C(=O)COC(=O)c2ccc(O)cc2)c(C)n1CC1COc2ccccc2O1 (centres undefined)	?	-25.6%	13.1µM*	?
Cc1cccc(C(=O)N(Cc2nc3ccccc3c(=O)[nH]2)C2CCCC2)c1	22.9	-18.0%	22.5%	-29.0%
COCCNc1c2c(c(C#N)c3nc4ccccc4n13)CCCC2	?	?	?	1.65µM*
O=C(Cc1ccccc1)N1CCCC(c2nc(-c3ccc(S(=O)(=O)N4CCCC4)cc3)no2)C1 (centres undefined)	-39.4	?	8.28µM*	nt
COc1ccc(C2=NOC(C(=O)NCc3ccc(F)cc3)C2)cc1OC (centres undefined)	?	?	2.33µM*	-27.8%
CC(C)Cn1cnc2c1c(=O)n(CC(=O)O)c(=O)n2Cc1ccccc1	-3.0	3.5%	?	?
COC(=O)CSc1nc2ncc(Cl)cc2[nH]1	44.6	1.9%	13.1µM*	24.6%
O=C(c1ccc(-c2ccccc2)c(F)c1)C1CCCN(C(=O)c2cncs2)C1 (centres undefined)	10.6	-7.5%	13.1µM*	?
CS(=O)(=O)N(CC(=O)N1CCN(c2ccccc2F)CC1)C1CCCCC1	?	-0.8%	0.0%	14.3%
C[C@H](CO)N1C[C@H](C)[C@H](CN(C)C(=O)Nc2ccc3c(c2)OCO3)OCc2cnnn2CCCC1=O	3.6	nt	nt	nt
CC(Nc1cc(N2CCCC2)ccc1[N+](=O)[O-])c1ccccc1 (centres undefined)	-10.1	?	?	13.1µM*
Cc1nc2ccccc2n1CC(=O)NCc1ccccc1	-78.9*	-17.7%	-4.1%	6.4%
O=C(COc1ccccc1Cl)Nc1nc2c(s1)CCCC2	-24.7	nt	nt	nt
CC(C(=O)Nc1ccc(OC(F)(F)F)cc1)N1Cc2ccccc2C1=O (centres undefined)	6.7	nt	nt	nt
CN1Cc2sc(NC(=S)NC(=O)c3ccccc3)c(C#N)c2CC1(C)C	-75.7*	?	-50.5%	-20.9%
CCC(C)(C)c1ccc(OCCCC[n+]2ccc(C)cc2)c(C(C)(C)CC)c1	-97.3*	?	3.7µM*	1.85µM*
CCCOc1ccccc1C(=O)Nc1nc2c(s1)CCCC2	-63.7*	nt	nt	nt
Oc1ccc(NCc2ccccc2OCc2ccccc2F)cc1	?	-22.6%	?	10.4µM*
CN(C)CCNc1cccc2sc3ccc(O)cc3c(=O)c12	-3.6	nt	nt	nt
COc1ccc(N2Cc3ccccc3C2=O)cc1	73.5	-6.0%	2.94µM*	-19.7%
CC(=O)NNc1nc(-c2ccc(NC(C)=O)cc2)cs1	?	8.3%	-12.1%	29.9%
CCOc1cc(CNC(=O)NC2COc3ccc(OC)cc3C2)cc(OCC)c1OCC (centres undefined)	-6.5	nt	nt	nt
C=CCSC1=C(C#N)C(c2ccccc2OC)CC(=O)N1 (centres undefined)	-8.7	21.1%	-16.2%	-23.5%
COc1cc(OC)c(NC(=O)C(C)n2c(=O)cc(-c3ccccc3)c3c(C)nn(C)c32)cc1Cl (centres undefined)	-4.7	nt	nt	nt
CC(=O)Nc1ccc(/C=N/NC(=O)c2cc3ccccc3nc2C)cc1	-71.8*	15.5%	76.1%	8.9%
S=C(/N=c1/sccn1Cc1ccccc1)NC1CC1	?	?	11.7µM*	?

Assay outcomes as filed in PubChem.
